Reference: PubChem BioAssay (Tox21)
Records with an inconclusive call do not appear. A number with no mark means an inactive call. Active and inactive are the calls of the source. Calls come from the whole dose curve; as a rule, active = well fitted inhibition curve with a large enough effect in the signal ratio in the repeat runs, with a control signal flat; inconclusive = weak or mixed curves, or effect the other way; inactive = flat fitted curve, though single readings scatter; the % refers to the signal ratio.

molecular target: D(2) dopamine receptor (Homo sapiens) (UniProt P14416); assay: Dopamine D2 receptor (DRD2) small molecule antagonists, cell-based qHTS assay (AID 1963595); details: HEK293-DRD2 cAMP HTRF antagonist mode; series mostly up to 92.4 µM; activity change, negative = inhibition: at the top concentration
Sequence (P14416 whole entry, looked up): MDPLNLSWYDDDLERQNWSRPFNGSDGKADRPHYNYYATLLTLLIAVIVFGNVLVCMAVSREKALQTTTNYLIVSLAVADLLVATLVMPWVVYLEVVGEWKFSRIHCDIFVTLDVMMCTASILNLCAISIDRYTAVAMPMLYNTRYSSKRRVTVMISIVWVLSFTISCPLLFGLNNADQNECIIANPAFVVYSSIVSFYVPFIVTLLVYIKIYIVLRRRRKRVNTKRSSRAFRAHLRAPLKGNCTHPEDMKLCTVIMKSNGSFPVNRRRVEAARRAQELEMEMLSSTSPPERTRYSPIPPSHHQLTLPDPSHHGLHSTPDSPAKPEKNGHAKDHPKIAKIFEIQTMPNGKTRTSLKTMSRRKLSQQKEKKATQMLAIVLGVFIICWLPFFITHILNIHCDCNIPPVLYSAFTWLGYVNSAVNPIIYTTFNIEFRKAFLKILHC
Source text: National Center for Advancing Translational Sciences [NCATS]
Division of Preclinical Innovation [DPI]
U.S. Environmental Protection Agency [EPA]
National Institutes of Environmental Health Sciences [NIEHS]
National Toxicology Program [NTP]
U.S. Food and Drug Administration [FDA]
DRD2 is the D2 subtype of the dopamine receptor, which is coupled to Gi subtype of G protein-coupled receptor. This G protein-coupled receptor inhibits adenylyl cyclase activity. The DRD2-HEK293 cell line stably expressing D2 dopamine receptor can be used for screening agonists and antagonists of interactions between D2 and its ligands. The Hek293-DRD2 cAMP assay is based on HTRF technology. It measures changes of cAMP accumulation in response to Gi coupled GPCR activation or inhibition.
Tox21 Assay Protocol Summary:
DRD2-Hek293 cells were dispensed at 600 cells/3uL/well in 1536-well white plates using a Multidrop Dispenser. After the assay plates were incubated at a 37 C/5% CO2 incubator for 24 h, 1 uL of Ro20-1724 at final concentration of 0.1 mM was transferred to the assay plate by a Flying Reagent Dispenser. Following Ro20-1724 addition, 23 nL of compound dissolved in DMSO, positive controls or DMSO only was added to the assay plates via Wako pintool station. The assay plates were incubated at room temperature for 10 min. Next, 1 uL of mixture of NKH477 (final concentration at 200 nM) and quinpirole (final concentration at 12 nM) was added into the plates. After the assay plates were incubated at room temperature for an additional 30 min, 2.5 ul/well of cAMP-d2 and 2.5 ul/well of anti-cAMP-cryptate were added respectively into the assay plates using a Flying Reagent Dispenser. The plates were incubated at room temperature for 1 h. The fluorescence intensity in the plates was measured at 340 nm excitation and 665 & 620 nm emission by an Envision plate reader.
% is set by controls: 0 for no effect and ±100 for the full control effect; potency is the fitted concentration of half-maximal effect.

SMILES	activity change, negative = inhibition	Potency
c1cc(N(CC2CO2)CC2CO2)ccc1Cc1ccc(N(CC2CO2)CC2CO2)cc1 (stereo not given)	0.197%	
O=[N+]([O-])c1cccc(I)c1	-0.536%	
CCCCS(=O)(=O)N[C@@H](Cc1ccc(OCCCCC2CCNCC2)cc1)C(=O)O	-18.7% [at 42.5 µM]	
Oc1cn2c(n1)Nc1ccc(Cl)c(Cl)c1C2	-3.31% [at 18.9 µM]	
Cc1cc(-n2nc3ccc(Cl)cc3n2)c(O)c(C(C)(C)C)c1	-14.4% [at 42.5 µM]	
CCC1CO1 (stereo not given)	-5.51%	
O=C1[C@H]2CCCC[C@H]2C(=O)N1CCCCN1CCN(c2nsc3ccccc23)CC1		2.7 nM (active)
CC(=O)c1c(C)cc(C(C)(C)C)cc1C	-16.7%	
OCC(CBr)(CBr)CBr	-2.43%	
C=CC(=O)OCCOCCOC(=O)C=C	2.26%	
O=C(OCC1(COC(=O)c2cccnc2)CCCC(COC(=O)c2cccnc2)(COC(=O)c2cccnc2)C1O)c1cccnc1	1.75% [at 42.5 µM]	
C=CC1CC2C=CC1C2 (stereo not given)	-13.9%	
CC(=O)OC(C)=O	5.35%	
CC(C)(C)c1ccccc1	8.3%	
O=C(OOC(=O)c1ccccc1)c1ccccc1	-0.588% [at 42.5 µM]	
CN1CCN(c2c(F)cc3c(=O)c(C(=O)O)cn(CCF)c3c2F)CC1	-0.861% [at 42.5 µM]	
CNS(=O)(=O)Cc1ccc2[nH]cc(CCN(C)C)c2c1	-0.591% [at 42.5 µM]	
CS(=O)(=O)c1ccc([C@@H](C[C@H]2CCC(=O)C2)C(=O)Nc2cnccn2)cc1Cl	-10.3%	
OCCSc1ccccc1	-0.945%	
Cc1c(C)c2c(c(C)c1OC(=O)CCC(=O)OCCO)CC[C@@](C)(CCC[C@H](C)CCC[C@H](C)CCCC(C)C)O2	-13.7% [at 42.5 µM]	

SMILES	activity change, negative = inhibition	Potency
COc1ccc(C(C)=O)cc1	-3.61%	
CNC(=O)c1cnn(-c2nc(N)c3ncn([C@@H]4O[C@H](CO)[C@@H](O)[C@H]4O)c3n2)c1		1880 nM (active)
Nc1cc(C(=O)O)ccc1Cl	-7.28%	
O=C(O)c1ccc2c(c1)nc(C(=O)NC1CCN(C3CC3)CC1)n2Cc1cc(-c2ccc(Cl)s2)on1	-5.22% [at 18.9 µM]	
OC(CCN1CCCC1)(c1ccccc1)C1CCCCC1 (stereo not given)	0.157% [at 42.5 µM]	
CC(CN1CC(=O)NC(=O)C1)N1CC(=O)NC(=O)C1 (stereo not given)	2.27%	
C=CC(OCC)OCC	3.46%	
Nc1ncnc2c1ncn2[C@@H]1O[C@H](CO)[C@@H](O)[C@H]1O	0.416% [at 42.5 µM]	
NC(=O)c1ccccc1[N+](=O)[O-]	0.477%	
CCn1nc(Cc2ccccc2)cc1C1CCN(C[C@H]2C[C@H](N(C)[C@@H](C(=O)O)C(C)C)C[C@@H]2c2cccc(F)c2)CC1	-6.5%	
C[C@]1(Cn2ccnn2)[C@H](C(=O)O)N2C(=O)C[C@H]2S1(=O)=O	-0.168% [at 42.5 µM]	
O=CNNC=O	-8.93%	
O=C(NC1CCN(CCc2c[nH]c3ccccc23)CC1)c1ccccc1		596 nM (active)
O=c1[nH]sc2cc(Cl)ccc12	0.991% [at 42.5 µM]	
COc1cc(OC)nc(NC(=O)NS(=O)(=O)Nc2ccccc2C(=O)N(C)C)n1	-1.87%	
On1nnc2ccccc21	7.02%	
CC(C)Cc1ccc(C(C)C(=O)OCc2ccccn2)cc1 (stereo not given)	-0.811% [at 42.5 µM]	
CCOC(=O)CCC(=O)OCC	1.91%	
C=Cc1ccccc1C=C	-4.98% [at 243 µM]	
CCCCCC[C@@H](O)C/C=C\CCCCCCCC(=O)OCC(O)CO (stereo not given in full)	12.9%	
